Experimental data from the supplement of paper PMC12669032.

Assays:
Assay in all cases: growth AUC relative to DMSO control (median of replicates) (fraction); higher = more growth (less inhibition), active = hit call of the paper
Conditions in all cases: 20 µM; 24 h;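 active = AUC reduced over 20% with Padj below 0.05 in at least 2 of 3 replicates; inactive = otherwise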
Akkermansia muciniphila = test system: Akkermansia muciniphila
Method in brief: (§1)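 For each compound at 20 µM (1% DMSO), gut bacterial monocultures seeded at OD600 0.05 grew anaerobically in mGAM at 37 °C in round-bottom 96-well plates. Hourly OD600 readings over 24 h gave growth curves whose minimum OD was set to 0. Area under these curves was normalised to the plate median of solvent-only wells, or to row and column medians on the industrial chemical plate. Values are medians of three biological replicates grown on separate days.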

Bacteroides caccae = test system: Bacteroides caccae
Method in brief: as §1

Bacteroides clarus = test system: Bacteroides clarus
Method in brief: as §1

Bacteroides dorei = test system: Bacteroides dorei
Method in brief: as §1

Bacteroides stercoris = test system: Bacteroides stercoris
Method in brief: as §1

[1] = test system: Bacteroides thetaiotaomicron
Method in brief: as §1

Bacteroides uniformis = test system: Bacteroides uniformis
Method in brief: as §1

[2] = test system: Bifidobacterium longum subsp. longum
Method in brief: as §1

Clostridium difficile = test system: Clostridium difficile
Method in brief: as §1

Collinsella aerofaciens = test system: Collinsella aerofaciens
Method in brief: as §1

Coprococcus comes = test system: Coprococcus comes
Method in brief: as §1

Escherichia coli ED1a = test system: Escherichia coli ED1a
Method in brief: as §1

Escherichia coli IAI1 = test system: Escherichia coli IAI1
Method in brief: as §1

Eubacterium rectale = test system: Eubacterium rectale
Method in brief: as §1

[3] = test system: Fusobacterium nucleatum subsp. animalis
Method in brief: as §1

Lactobacillus gasseri = test system: Lactobacillus gasseri
Method in brief: as §1

Lactobacillus paracasei = test system: Lactobacillus paracasei
Method in brief: as §1

Odoribacter splanchnicus = test system: Odoribacter splanchnicus
Method in brief: as §1

[4] = test system: Parabacteroides distasonis
Method in brief: as §1

Parabacteroides merdae = test system: Parabacteroides merdae
Method in brief: as §1

Measured: growth AUC

CCN(Cc1c(F)cccc1Cl)c1c([N+](=O)[O-])cc(C(F)(F)F)cc1[N+](=O)[O-]
inactive: Akkermansia muciniphila 0.852 | Bacteroides caccae 0.822 | Bacteroides clarus 0.831 | Bacteroides dorei 1.02 | [1] 0.934 | Bacteroides uniformis 1.03 | [2] 0.909 | Clostridium difficile 0.99 | Collinsella aerofaciens 0.829 | Coprococcus comes 0.784 | Escherichia coli ED1a 0.982 | Escherichia coli IAI1 0.986 | Eubacterium rectale 0.896 | [3] 0.937 | Lactobacillus gasseri 0.896 | Lactobacillus paracasei 1.03 | Odoribacter splanchnicus 1.03 | [4] 0.934 | Parabacteroides merdae 0.903
active: Bacteroides stercoris 0.27

CC(C)CCCCCCc1ccc(O)cc1
inactive: Akkermansia muciniphila 0.981 | Bacteroides caccae 1.03 | Bacteroides clarus 1.03 | Bacteroides dorei 1.01 | Bacteroides stercoris 0.923 | [1] 0.992 | Bacteroides uniformis 0.965 | [2] 1.03 | Clostridium difficile 1.07 | Collinsella aerofaciens 0.979 | Coprococcus comes 1.01 | Escherichia coli ED1a 1.02 | Escherichia coli IAI1 1.01 | Eubacterium rectale 0.879 | [3] 1.16 | Lactobacillus gasseri 0.948 | Lactobacillus paracasei 1.03 | Odoribacter splanchnicus 1.05 | [4] 1.02 | Parabacteroides merdae 0.968

O=C(NCc1ncc(C(F)(F)F)cc1Cl)c1c(Cl)cccc1Cl
inactive: Akkermansia muciniphila 0.937 | Bacteroides caccae 0.973 | Bacteroides clarus 0.967 | Bacteroides dorei 0.975 | Bacteroides stercoris 1.17 | [1] 0.95 | Bacteroides uniformis 1.02 | [2] 1.04 | Clostridium difficile 1 | Collinsella aerofaciens 0.987 | Coprococcus comes 1.03 | Escherichia coli ED1a 0.963 | Escherichia coli IAI1 1.03 | Eubacterium rectale 0.98 | [3] 1.01 | Lactobacillus gasseri 1.04 | Lactobacillus paracasei 0.981 | Odoribacter splanchnicus 0.938 | [4] 0.971 | Parabacteroides merdae 0.979

Cc1cc(CC(C)CC(C)(C)C)n(O)c(=O)c1.NCCO (stereo not given)
inactive: Akkermansia muciniphila 1.22 | Bacteroides caccae 0.993 | Bacteroides clarus 0.982 | Bacteroides dorei 0.99 | Bacteroides stercoris 0.932 | [1] 0.999 | Bacteroides uniformis 1 | [2] 0.991 | Clostridium difficile 0.977 | Collinsella aerofaciens 0.933 | Coprococcus comes 0.995 | Escherichia coli ED1a 1.04 | Escherichia coli IAI1 1 | Eubacterium rectale 0.788 | [3] 1.02 | Lactobacillus gasseri 0.971 | Lactobacillus paracasei 1.01 | Odoribacter splanchnicus 0.997 | [4] 1 | Parabacteroides merdae 1.03

COC1CCC2(CC1)NC(=O)C(c1cc(C)ccc1C)C2O (stereo not given)
inactive: Akkermansia muciniphila 1.08 | Bacteroides caccae 0.974 | Bacteroides clarus 1.04 | Bacteroides dorei 1.02 | Bacteroides stercoris 1.14 | [1] 0.999 | Bacteroides uniformis 1.02 | [2] 1.05 | Clostridium difficile 1.01 | Collinsella aerofaciens 1.05 | Coprococcus comes 1.04 | Escherichia coli ED1a 1.03 | Escherichia coli IAI1 1.03 | Eubacterium rectale 1.11 | [3] 1.16 | Lactobacillus gasseri 0.99 | Lactobacillus paracasei 1.03 | Odoribacter splanchnicus 1.01 | [4] 1.07 | Parabacteroides merdae 1.02

S=C([S-])NCCNC(=S)[S-].[Mn+2]
inactive: Akkermansia muciniphila 0.999 | Bacteroides caccae 1.01 | Bacteroides clarus 1.13 | Bacteroides dorei 0.979 | Bacteroides stercoris 1.1 | [1] 1.03 | Bacteroides uniformis 0.991 | [2] 0.996 | Clostridium difficile 0.977 | Collinsella aerofaciens 1 | Coprococcus comes 0.998 | Escherichia coli ED1a 1.03 | Escherichia coli IAI1 1.03 | Eubacterium rectale 1.02 | [3] 1.04 | Lactobacillus gasseri 0.994 | Lactobacillus paracasei 1.16 | Odoribacter splanchnicus 1.06 | [4] 1.02 | Parabacteroides merdae 1.03

CCSC(=O)N(CC)CC
inactive: Akkermansia muciniphila 1.01 | Bacteroides caccae 0.998 | Bacteroides clarus 0.991 | Bacteroides dorei 1.01 | Bacteroides stercoris 1.1 | [1] 1.03 | Bacteroides uniformis 1.01 | [2] 0.929 | Clostridium difficile 0.982 | Collinsella aerofaciens 0.982 | Coprococcus comes 1.04 | Escherichia coli ED1a 1 | Escherichia coli IAI1 0.994 | Eubacterium rectale 1 | [3] 1.02 | Lactobacillus gasseri 0.988 | Lactobacillus paracasei 0.983 | Odoribacter splanchnicus 0.915 | [4] 1.01 | Parabacteroides merdae 0.981

CCCOC(=O)NCCCN(C)C
inactive: Akkermansia muciniphila 0.994 | Bacteroides caccae 1.01 | Bacteroides clarus 1.03 | Bacteroides dorei 1 | Bacteroides stercoris 0.98 | [1] 1.02 | Bacteroides uniformis 1 | [2] 1.02 | Clostridium difficile 0.987 | Collinsella aerofaciens 0.975 | Coprococcus comes 0.979 | Escherichia coli ED1a 1.02 | Escherichia coli IAI1 0.979 | Eubacterium rectale 0.952 | [3] 0.984 | Lactobacillus gasseri 0.951 | Lactobacillus paracasei 1.04 | Odoribacter splanchnicus 1.01 | [4] 0.989 | Parabacteroides merdae 0.977

C=C1C[C@]23C[C@@]1(O)CC[C@H]2[C@@]12C=C[C@H](O)[C@@](C)(C(=O)O1)[C@H]2[C@@H]3C(=O)O
inactive: Akkermansia muciniphila 1.24 | Bacteroides caccae 0.966 | Bacteroides clarus 0.999 | Bacteroides dorei 0.921 | Bacteroides stercoris 1.01 | [1] 1.02 | Bacteroides uniformis 0.947 | [2] 0.915 | Clostridium difficile 0.931 | Collinsella aerofaciens 0.95 | Coprococcus comes 0.975 | Escherichia coli ED1a 0.982 | Escherichia coli IAI1 1.01 | Eubacterium rectale 1.14 | [3] 0.967 | Lactobacillus gasseri 0.921 | Lactobacillus paracasei 0.94 | Odoribacter splanchnicus 0.779 | [4] 0.778 | Parabacteroides merdae 0.995

COc1c(I)cc(C#N)cc1I
inactive: Akkermansia muciniphila 0.86 | Bacteroides caccae 0.837 | Bacteroides clarus 0.932 | Bacteroides dorei 1.02 | Bacteroides stercoris 1.13 | [1] 0.932 | Bacteroides uniformis 0.882 | [2] 1.02 | Clostridium difficile 0.943 | Collinsella aerofaciens 0.883 | Coprococcus comes 0.973 | Escherichia coli ED1a 1 | Escherichia coli IAI1 0.975 | Eubacterium rectale 1 | [3] 0.981 | Lactobacillus gasseri 0.895 | Lactobacillus paracasei 0.911 | Odoribacter splanchnicus 1.03 | [4] 0.966 | Parabacteroides merdae 0.944

COC(=O)c1c(Cl)c(Cl)c(C(=O)OC)c(Cl)c1Cl
inactive: Akkermansia muciniphila 0.846 | Bacteroides caccae 1.04 | Bacteroides clarus 0.985 | Bacteroides dorei 1.02 | Bacteroides stercoris 0.88 | [1] 1.02 | Bacteroides uniformis 0.994 | [2] 0.953 | Clostridium difficile 1.07 | Collinsella aerofaciens 0.986 | Coprococcus comes 1.05 | Escherichia coli ED1a 0.979 | Escherichia coli IAI1 0.995 | Eubacterium rectale 1.16 | [3] 0.963 | Lactobacillus gasseri 0.974 | Lactobacillus paracasei 0.982 | Odoribacter splanchnicus 1.1 | [4] 0.979 | Parabacteroides merdae 1.01

COc1nc(N)nc(NC(C)(C)C)n1
inactive: Akkermansia muciniphila 1.01 | Bacteroides caccae 0.996 | Bacteroides clarus 0.965 | Bacteroides dorei 1.03 | Bacteroides stercoris 0.967 | [1] 1.01 | Bacteroides uniformis 1 | [2] 1.01 | Clostridium difficile 0.98 | Collinsella aerofaciens 0.959 | Coprococcus comes 1.03 | Escherichia coli ED1a 1 | Escherichia coli IAI1 0.98 | Eubacterium rectale 0.976 | [3] 0.964 | Lactobacillus gasseri 0.933 | Lactobacillus paracasei 1.02 | Odoribacter splanchnicus 1.07 | [4] 1 | Parabacteroides merdae 1.02

CC(C)(c1cc(Br)c(O)c(Br)c1)c1cc(Br)c(O)c(Br)c1
inactive: Akkermansia muciniphila 0.904 | Escherichia coli ED1a 1.04 | Escherichia coli IAI1 0.997
active: Bacteroides caccae 0.0238 | Bacteroides clarus 0.0496 | Bacteroides dorei 0.675 | Bacteroides stercoris 0.0125 | [1] 0.662 | Bacteroides uniformis 0.297 | [2] 0.252 | Clostridium difficile 0.0683 | Collinsella aerofaciens 0.0491 | Coprococcus comes 0.41 | Eubacterium rectale 0.0259 | [3] 0.465 | Lactobacillus gasseri 0.136 | Lactobacillus paracasei 0.0653 | Odoribacter splanchnicus 0.0465 | [4] 0.0802 | Parabacteroides merdae 0.151

CC1(C)C(C(=O)OC(C#N)c2cccc(Oc3ccccc3)c2)C1C(Br)C(Br)(Br)Br (stereo not given)
inactive: Akkermansia muciniphila 0.951 | Bacteroides caccae 0.934 | Bacteroides clarus 1.04 | Bacteroides dorei 0.995 | Bacteroides stercoris 1.2 | [1] 1 | Bacteroides uniformis 0.943 | [2] 1.03 | Clostridium difficile 1.03 | Collinsella aerofaciens 0.939 | Coprococcus comes 0.99 | Escherichia coli ED1a 1.02 | Escherichia coli IAI1 1.01 | Eubacterium rectale 0.996 | [3] 1.05 | Lactobacillus gasseri 1.04 | Lactobacillus paracasei 1.12 | Odoribacter splanchnicus 1.06 | [4] 0.998 | Parabacteroides merdae 1

Br[C@@H]1CC[C@@H](Br)[C@@H](Br)CC[C@H](Br)[C@H](Br)CC[C@H]1Br
inactive: Akkermansia muciniphila 1.04 | Bacteroides caccae 0.941 | Bacteroides clarus 1 | Bacteroides dorei 0.985 | Bacteroides stercoris 1 | [1] 0.978 | Bacteroides uniformis 0.977 | [2] 0.979 | Clostridium difficile 1 | Collinsella aerofaciens 0.815 | Coprococcus comes 0.975 | Escherichia coli ED1a 0.944 | Escherichia coli IAI1 0.968 | Eubacterium rectale 1.08 | [3] 1.03 | Lactobacillus gasseri 0.91 | Lactobacillus paracasei 0.872 | Odoribacter splanchnicus 0.992 | [4] 0.825 | Parabacteroides merdae 1

CCOc1nc(F)cc2nc(S(=O)(=O)Nc3c(Cl)cccc3C(=O)OC)nn12
inactive: Akkermansia muciniphila 0.983 | Bacteroides caccae 0.999 | Bacteroides clarus 0.984 | Bacteroides dorei 0.988 | Bacteroides stercoris 0.978 | [1] 0.999 | Bacteroides uniformis 0.987 | [2] 0.982 | Clostridium difficile 0.98 | Collinsella aerofaciens 1.02 | Coprococcus comes 0.984 | Escherichia coli ED1a 0.991 | Escherichia coli IAI1 1.01 | Eubacterium rectale 0.967 | [3] 0.995 | Lactobacillus gasseri 1.01 | Lactobacillus paracasei 1.06 | Odoribacter splanchnicus 1.04 | [4] 1.05 | Parabacteroides merdae 1.02
